From PubChem BioAssay AID540351 (The Scripps Research Institute Molecular Screening Center, 2011) come the findings set out here.

Each structure is given as a SMILES string. Values without a mark were called inactive. No rule for the calls is given here.

The assay relates to Imidazoline I2. Nature of the assay: selectivity profiling over binding targets, CYP450 – biochemical, Ricerca HitProfilingScreen, selectivity assay for S1P3 agonist project, profiling panel (AID 540351). The settings on record: Ricerca receptor/enzyme binding panel plus CYP450, Central, at 30 µM, active compounds read high.

The term inhibition denotes the drop in the measured response relative to a control, in per cent. In the case of `O=C(c1cc(C2CC2)on1)N(C1CCCCC1)C1CCCCC1`, the inhibition was 23%.
